Most compounds without a hit are left out; they make up all but 18% or so of the library.
HepG2 tox: counter-screen for TGF-b inhibitors: cytotoxicity in HepG2 cells; HepG2 CAGA-GFP viability, ATP luminescence, 18 h; Potency, µM (titrated, usually from 46.1 µM), for the others: at the top dose activity change, negative = cytotoxicity, usual class: cytotoxic; actives 0.76% (n = 410,000); also: potency is read from the fitted curve at half-maximal effect
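CellTiter-Glo luminescence gave cytotoxicity after 18 hours at 37 degrees C. The cells were HepG2 CAGA-GFP in 1% FBS DMEM, stimulated with 500 pg/mL TGF-beta after compound addition. %Activity was normalised to no-cell wells (complete cell-killing) and DMSO (no toxicity), and curves were fitted and classified.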
DT40 TDP1 no CPT: qHTS for Inhibitors of human tyrosyl-DNA phosphodiesterase 1 (TDP1): qHTS in cells in absence of CPT; DT40 Tdp1-/- hTDP1 cells, no CPT, ATP luminescence, 48 h; Potency, µM (highest dose often 46.2 µM), for the others: at the top dose activity change, negative = growth inhibition, hits mostly inhibitors; AID 686978, 2013; actives 15% (n = 420,000); also: potency is read from the fitted curve at half-maximal effect; % is scaled to controls: 0 for no effect and ±100 for the full control effect; nearly all actives have a fitted effect of over 55% in size
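Chicken DT40 Tdp1-/- cells complemented with human TDP1, screened without camptothecin (DMSO vehicle only), 400 cells/well. Compounds pin-transferred, cells incubated at 37 °C for at least 48 hr. Growth read as ATP-dependent luminescence (CellTiter-Glo, 30 min at RT).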
TDP1 cell CPT: growth inhibition of DT40 Tdp1-/-;hTDP1 cells with camptothecin (screen for TDP1 inhibitors); chicken DT40 Tdp1-/-;hTDP1 cells + 20 nM CPT, ATP luminescence, 48 h; Potency, µM (series often up to 46.2 µM), without a hit: at the highest dose activity change, negative = growth inhibition, most hits filed as inhibitors; actives 12% (n = 420,000); AID 686979; also: potency is read from the fitted curve at half-maximal effect; % is scaled to controls: 0 for no effect and ±100 for the full control effect; nearly all actives have a fitted effect of over 55% in size
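Chicken DT40 Tdp1-/- cells stably complemented with human TDP1 were seeded at 400 cells/well in medium containing 20 nM camptothecin, exposed to pin-transferred compounds, and grown at 37 °C for at least 48 hr. Viability was read as ATP luminescence.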
TGFb inhibitor: inhibitors of TGF-b signaling | actives 1.2% (n = 410,000) | Potency, µM (highest dose often 46.1 µM), for inactives: at the top dose activity, negative = inhibition, usual class: inhibitors | AID 588855 | HepG2 CAGA-GFP TGF-b/SMAD3 reporter, GFP fluorescence, 18 h; TGF-beta stimulated, 500 pg/mL final; also: potency is read from the fitted curve at half-maximal effect; % is scaled to controls: 0 for no effect and ±100 for the full control effect; nearly all actives have a fitted effect of over 65% in size
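Inhibition of TGF-beta-driven CAGA-GFP reporter expression in HEPG2 cells is measured by cellular GFP fluorescence after 18 h stimulation with 500 pg/mL recombinant TGF-beta in 1% FBS medium at 37 degrees C.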
TDP1 block: TDP1 (human) enzyme inhibition. Q9NUW8. recombinant TDP1, AlphaScreen DNA substrate cleavage. AID 485290. actives 0.28% (n = 350,000). Potency, µM (top dose mostly 130 µM), for the others: top-dose activity change, negative = inhibition, usual class: inhibitors; also: potency is read from the fitted curve at half-maximal effect; % is scaled to controls: 0 for no effect and ±100 for the full control effect; nearly all actives have a fitted effect of over 40% in size
Target sequence (Q9NUW8 whole entry, looked up): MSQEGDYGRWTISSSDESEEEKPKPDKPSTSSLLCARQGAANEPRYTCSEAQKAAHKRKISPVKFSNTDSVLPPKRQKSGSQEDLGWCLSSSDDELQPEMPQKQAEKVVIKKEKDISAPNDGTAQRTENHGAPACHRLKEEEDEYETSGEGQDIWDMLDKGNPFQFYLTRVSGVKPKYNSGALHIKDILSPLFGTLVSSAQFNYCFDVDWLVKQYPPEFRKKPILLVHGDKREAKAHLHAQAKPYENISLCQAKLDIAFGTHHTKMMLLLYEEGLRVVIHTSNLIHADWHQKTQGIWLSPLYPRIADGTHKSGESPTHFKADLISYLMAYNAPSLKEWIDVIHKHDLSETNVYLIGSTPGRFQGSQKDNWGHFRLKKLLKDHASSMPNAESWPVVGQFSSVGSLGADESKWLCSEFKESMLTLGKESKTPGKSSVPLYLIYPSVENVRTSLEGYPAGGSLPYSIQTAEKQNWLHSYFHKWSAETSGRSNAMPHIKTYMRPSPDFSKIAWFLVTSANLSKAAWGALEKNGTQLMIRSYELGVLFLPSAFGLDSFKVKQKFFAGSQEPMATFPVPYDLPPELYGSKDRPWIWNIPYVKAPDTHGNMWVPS
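Compounds were preincubated with Tdp1 (1 nM final) for 15 min at room temperature before substrate (15 nM final) started a 5 min reaction; beads (10 ug/ml final) were then added for 10 min before AlphaScreen detection.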
IL-1B inflam inh: inflammasome signaling inhibition, IL-1 beta readout; AID 743279; actives 4.7% (n = 360,000); THP-1 LPS/ATP IL-1B secretion, AlphaLISA, 16 h; stronger effect = lower value; activity change, % at 57.5 µM; in the data active = activity change below about -50%; inconclusive = mostly about -30% to -49%; also: % is scaled to controls: 0 for no effect and ±100 for the full control effect
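Secreted IL-1B measured by AlphaLISA bead assay after 16 h compound exposure of THP-1 cells; compounds (final up to 57.5 uM) added 1 h before LPS (250 ng/mL) and ATP (1.25 mM) stimulation; lower signal means less secretion.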
* = called active by the depositor; ? = inconclusive; nt = no result given; ! = not active in a repeat; [ ] = dose if it differs, or a comment. Unless noted, calls follow the shape of the dose curve; as a rule, active = well fitted curve in the direction sought with a large enough effect; inconclusive = small, poorly fitted or top-dose-only effect, or another doubt; inactive = no such curve, though single readings can be large; an effect the other way counts as inactive or inconclusive.

SMILES | HepG2 tox | DT40 TDP1 no CPT | TDP1 cell CPT | TGFb inhibitor | TDP1 block | IL-1B inflam inh
CCOc1cc(N2CCOCC2)c(OCC)cc1NC(=O)c1cc(C)cc(C)c1 | 1% | 12µM* | 13µM* | -6% | 3% | -7
Cc1ccc(N(C(=O)CNC(=O)c2ccco2)C(C(=O)NC2CCCC2)c2cccnc2)cc1F (centres undefined) | -2% | 1% | -13% | 20% | 9% | -1
Cc1ccc(NC(=O)c2ccc(Cl)c(S(=O)(=O)N3CCCCCC3)c2)nc1 | 8% | ? | -30% | -12% | 1%[0.505 µM] | -8
Cc1ccc(Oc2ccc(NC(=O)Cn3ccsc3=N)cc2)cc1 | -84% | ? | ? | ? | 5% | -100*
COc1ccc(CNc2ncnc3c2c(-c2ccccc2)cn3-c2cccc(C)c2)cc1 | -23% | ? | ? | 0% | 5% | nt
CC(C)N(C(=O)[C@H]1C[C@H](CC(=O)NCCCn2ccnc2)C(=O)N2CCc3c([nH]c4cc(-c5ccco5)ccc34)[C@]12C)C(C)C | -6% | -11% | -6% | 5% | 1%[56.1 µM] | 0
CCC(CC)NCc1ccc2c(c1)c1ccccc1n2CC | -89% | 26µM* | 18µM* | ? | 6% | -54*
Cc1sc2ncnc(N3CCC(C(=O)N(C)CC(=O)Nc4cccc(F)c4)CC3)c2c1C | -19% | 13µM* | 9.2µM* | -18% | nt | ?
C[C@H](CO)N1C[C@H](C)[C@@H](CN(C)C(=O)Nc2ccc(C(F)(F)F)cc2)Oc2c(NS(=O)(=O)c3cn(C)cn3)cccc2C1=O | -2% | -8% | 2% | -9% | 0% | -2
CCOC(=O)N1CCN(C(=S)Nc2cc(S(=O)(=O)N3CCOCC3)ccc2Cl)CC1 | -16% | 18µM* | ? | 1% | 2% | -11
Cc1ccc(F)c(S(=O)(=O)NC(=O)C2(C)CCN2C(=O)c2ccccc2)c1 (centres undefined) | -3% | -7% | -5% | 6% | nt | 31
Cc1nn(CCC(=O)NNC(=S)NCC(C)C)c(C)c1Br | -29% | 6.5µM* | 7.3µM* | ? | 6% | 12
CCOc1ccccc1Nc1sc(C(=O)c2ccccc2)c(N)c1S(=O)(=O)c1ccc(C)cc1 | -2% | 5.8µM* | ? | 11% | -5% | nt
O=C(Nc1ccc(N2CCCC2)cc1)c1cccc(Cl)c1 | -14% | 13µM* | -24% | -6% | nt | -19
CCCc1ccc(Oc2cn[nH]c2-c2ccc(O)c(C)c2O)cc1 | -76% | ? | 18µM* | ? | 5% | -64*
NS(=O)(=O)c1ccc(Cc2ncc(C(F)(F)F)cc2Cl)s1 | -16% | ? | ? | 2% | 5% | -15
CNCCC(Oc1ccccc1OC)c1ccccc1 (centres undefined) | -26% | 23µM*! | 13µM*! | 28% | 7%[56.1 µM] | -13
O=C(Nc1ccc2c(c1)CCC2)c1ncoc1-c1ccccc1F | -20% | ? | -19% | -18% | -13% | -74*
CC(C)Cn1c2nc3ccccc3nc2c2c(=O)n(CCN3CCOCC3)cnc21 | 1% | ? | ? | -3% | 10% | -56*
O=C(CSc1nnc(CNc2ccc(F)cc2)n1Cc1ccccc1)NCc1ccco1 | -1% | -13% | -29% | -13% | 6% | -9
CCCCC(=O)Nc1nnc(S(=O)(=O)N(CC)c2cc(C)cc(C)c2)s1 | -6% | ? | ? | 0% | 4% | nt
CC(Sc1n[nH]c(-c2ccccc2)n1)C(=O)c1c(N)n(C)c(=O)n(C)c1=O (centres undefined) | -9% | -21% | ? | 12% | -6% | 6
CC(=O)N1CCc2cc(S(=O)(=O)NC(C(=O)N3CCN(c4ccccc4F)CC3)C(C)C)ccc21 (centres undefined) | 15% | -4% | -2% | 12% | nt | 20
O=C(CN(c1ccccc1)S(=O)(=O)c1ccc(F)cc1)NC1CCCCCC1 | -18% | -28% | -9% | ? | 6% | 10
